Shown are actives, neighbours in structure and some others; about 21% of the full set was active somewhere.
Shiga inhibitor = A qHTS for Small Molecule Inhibitors of Shiga Toxin; Vero cells, Shiga toxin protein synthesis inhibition reporter; inhibition, % at 38.7 µM; 290,000 compounds, 9.2% hits; AID 2315, 2010; in the data active = inhibition mostly above about 28%, no sharp cut-off; inactive = mostly below about 43%; also: 0% is about no effect
HCMV inh = qHTS Assay for inhibitors of the human cytomegalovirus (HCMV). HFF cells, HCMV-luciferase reporter, 72 h; hits give low values. activity change, negative = inhibition, % at 57.5 µM. 410,000 compounds, 4.5% hits; in the data active = activity change below about -60%; inconclusive = no clear call, values can overlap the other calls; inactive = above about -39%; also: % is scaled to controls: 0 for no effect and ±100 for the full control effect
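After 16 h attachment at 37C, HFF cells received test compound and HCMV-luciferase (1 PFU/cell); reporter luminescence read 72 h later, data normalized against buffer-only and known inhibitor Salinomycin.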
CHX counter = Cycloheximide Counterscreen for Small Molecule Inhibitors of Shiga Toxin; cell reporter, cycloheximide protein synthesis inhibition counterscreen; max response, %; 300,000 compounds, 12% hits; in the data active = max response mostly above about 13%, no sharp cut-off; inactive = mostly below about 14%; also: read at 38.3 µM for the half of the compounds with a filed dose; 0% is about no effect
Pf growth 48h = Primary qHTS for delayed death inhibitors of the malarial parasite plastid, 48 hour incubation | Potency, µM (titrated, usually from 28.7 µM), for the others: at the top dose activity change, negative = inhibition, usual class: inhibitors | 310,000 compounds, 5.9% hits | AID 504832, 2011 | P. falciparum luciferase growth in erythrocytes, 48 h; also: potency is read from the fitted curve at half-maximal effect; % is scaled to controls: 0 for no effect and ±100 for the full control effect
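Here the parasites carry a stable luciferase gene and grow inside erythrocytes in Albumax-based RPMI medium with compound for one erythrocytic cycle. Activity is scored as loss of luminescent signal.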
HCV inh = qHTS Assay for Inhibitors of Hepatitis C Virus (HCV); 340,000 compounds, 3.4% hits; Potency, µM (titrated, usually from 41.8 µM), for the others: at the highest dose activity change, negative = inhibition, hits mostly inhibitors; Huh7.5.1 HCVcc-Cre infection, luciferase reporter, 44 h; also: potency is read from the fitted curve at half-maximal effect; % is scaled to controls: 0 for no effect and ±100 for the full control effect
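Cells (1,000/well) were plated 4 h before compound, then infected with HCVcc-Cre virus (~0.5 moi). After 44 h further culture, infection was read as luciferase luminescence following a 15 min substrate incubation at room temperature.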
Pf growth 96h = Primary qHTS for delayed death inhibitors of the malarial parasite plastid, 96 hour incubation | P. falciparum luciferase reporter growth, 96 h | Potency, µM (series often up to 28.7 µM), inactives show top-dose activity change, negative = inhibition, hits mostly inhibitors | 320,000 compounds, 6.9% hits; also: potency is read from the fitted curve at half-maximal effect; % is scaled to controls: 0 for no effect and ±100 for the full control effect
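P. falciparum expressing integrated firefly luciferase, in erythrocytes at 2% hematocrit, 0.05% parasitemia, incubated with compounds 96 h at 37 C, 5% CO2. Growth inhibition read as loss of luminescence; two-generation exposure targets delayed-death apicoplast inhibitors.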
* marks the source's active call; other numbers are inactive results; ? = inconclusive; · = no result given. Unless noted, calls follow the shape of the dose curve; as a rule, active = well fitted inhibition curve with a large enough effect; inconclusive = small, poorly fitted or top-dose-only effect, or another doubt; inactive = no such curve, though single readings can be large or run the other way.

SMILES	Shiga inhibitor	HCMV inh	CHX counter	Pf growth 48h	HCV inh	Pf growth 96h
CCC(C)(C)NC(=O)C(c1ccc(OC)cc1)N(CCOC)C(=O)CCC(=O)Nc1nccs1 (stereo unspecified)	-11	-29	-2	-18%	8%	?
CC1(C)C(=O)Nc2ccccc2N1C(=O)COc1ccccc1C#N	·	28	·	·	-3%	·
CN(Cc1ccccc1)CC(O)COc1ccc(CNCc2ccc(Cl)s2)cc1 (stereo unspecified)	7	?	-1	5.9µM*	?	?
CCOC(=O)c1cc(S(=O)(=O)NC2CCC(C)CC2)cn1C (stereo unspecified)	-4	-39	-4	3%	-2%	118%
CCN1C(=O)[C@H]2[C@@H](c3ccc(C)cc3)N3C(=O)N(c4ccc(C)cc4)C(=O)[C@@]3(CC)[C@H]2C1=O	·	-22	·	-7%	14%	50%
CC[C@@]12C(=O)N(c3cccc(Br)c3)C(=O)N1[C@H](c1cccc(C)c1)[C@@H]1C(=O)N(Cc3ccccc3)C(=O)[C@@H]12	·	-24	·	4.1µM*	-7%	5.2µM*
CCC(C)(C)NC(=O)CN(C(=O)CCC(=O)Nc1nccs1)c1cccc(C)c1C	-6	1	-1	13µM*	-7%	1%
CN(Cc1ccccc1)CC(O)COc1ccc(CNCCOc2cccnc2)cc1 (stereo unspecified)	-16	-13	-3	13µM*	-20%	?
CC[C@@]12C(=O)N(c3ccccc3)C(=O)N1[C@H](c1cccc(C)c1)[C@@H]1C(=O)N(Cc3ccccc3)C(=O)[C@@H]12	0	30	-2	?	9%	6.6µM*
CCN1C(=O)[C@H]2[C@@H](c3ccc(C)cc3)N3C(=O)N(c4ccccc4)C(=O)[C@@]3(CC)[C@H]2C1=O	28	9	15*	60%	6%	27%
CN(Cc1cccc(Cl)c1Cl)CC(O)COc1ccccc1 (stereo unspecified)	-2	0	-5	-6%	-11%	-2%
CCN1C(=O)[C@H]2[C@@H](c3ccc(C)cc3)N3C(=O)N(c4cccc(Br)c4)C(=O)[C@@]3(C)[C@H]2C1=O	·	32	·	·	4%	·
COCCN(C(=O)CCC(=O)Nc1nccs1)C(C(=O)NC(C)(C)C)c1ccc(F)cc1 (stereo unspecified)	5	9	-11	-11%	16%	?
CCSc1ccc(C(=O)Nc2cccc(C)n2)cc1[N+](=O)[O-]	23*	44	10.0*	64%	?	2%
CN(Cc1ccccc1)C(=O)c1nc2ccccn2c1CNCCOc1cccnc1	-17	3	-1	?	4%	-18%
c1ccc(COc2ccc(CNCc3cccs3)cc2)cc1	56*	55	25*	38%	3%	51%
Cc1cccc([C@@H]2[C@@H]3C(=O)N(Cc4ccccc4)C(=O)[C@@H]3[C@]3(CC(C)C)C(=O)N(c4cccc(F)c4)C(=O)N23)c1	·	12	·	9.3µM*	-22%	?
CCN1C(=O)[C@H]2[C@@H](c3ccc(C)cc3)N3C(=O)N(c4cccc(Br)c4)C(=O)[C@@]3(CC(C)C)[C@H]2C1=O	·	-19	·	?	2%	15µM*
COCCN(C(=O)CCC(=O)Nc1nccs1)C(C(=O)NC(C)(C)C)c1ccc(C)cc1 (stereo unspecified)	-1	-74*	-2	-13%	9%	-11%
COc1ccc(CCNCc2ccc(OCc3ccccc3)cc2)cc1	-14	-89*	10	26%	-9%	40%
CC[C@@]12C(=O)N(c3cccc(F)c3)C(=O)N1[C@H](c1cccc(C)c1)[C@@H]1C(=O)N(Cc3ccccc3)C(=O)[C@@H]12	-4	-8	-2	?	8%	?
CCC(C)(C)NC(=O)C(c1ccc(O)cc1)N(CCOC)C(=O)CCC(=O)Nc1nccs1 (stereo unspecified)	-2	-33	-6	2.9µM*	2%	21%
